# Measurements published in PubChem BioAssay AID720690 (Broad Institute, 2013).
# Results with a measured potency or affinity are listed apart. Activity calls are given as the source filed them.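 Rule for the calls: active = every repeat run showing a signal drop whose fitted half-maximal concentration is at most twice the top tested concentration; inconclusive = repeat runs disagree, or flat partial drop, or poor fit; inactive = the rest.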
# Assay: general mammalian cell viability loss – activator set, cherry-pick, cytotoxicity control for miR-122 modulator project, dose response (AID 720690)
# Details: HEK293T viability, CellTiter-Glo luminescence, 48 h; series mostly up to 26 µM
row,SMILES,outcome
1,CNC(=O)C[C@@H]1CC[C@@H]2[C@@H](COc3ccc(NC(=O)Cc4cccs4)cc3C(=O)N2C)O1,inactive
2,CCC(=O)N1[C@H](CN(C)C(C)=O)[C@H](c2ccc(-c3cccnc3)cc2)[C@@H]1CO,inactive
3,CNC(=O)C[C@H]1CC[C@@H]2[C@H](COc3ccc(NS(=O)(=O)c4ccc(F)cc4)cc3C(=O)N2C)O1,inactive
4,CC(C)C(=O)Nc1ccc2c(c1)C(=O)N(C)[C@@H]1CC[C@H](CC(=O)N[C@H](C)c3ccccc3)O[C@@H]1CO2,inactive
5,CN1C(=O)c2cc(NC(=O)c3cccc(F)c3)ccc2OC[C@H]2O[C@H](CC(=O)NC3CCC3)CC[C@@H]21,inactive
6,CNC(=O)c1nc(C)n(-c2cc(Cl)cc(Cl)c2)n1,inactive
7,CCOC(=O)c1ccc(NC(=O)c2ccc(CN3CCOCC3)cc2)cc1,inactive
8,C[C@@H]1CN([C@H](C)CO)S(=O)(=O)c2ccc(C3=CCCCC3)cc2O[C@@H]1CN(C)C(=O)Cc1ccncc1,inactive
9,CSc1cccc(NS(=O)(=O)c2ccccc2)c1,inactive
10,CCCC(=O)Nc1ccc2c(c1)C(=O)N(C)[C@@H]1CC[C@@H](CC(=O)NCC(F)(F)F)O[C@H]1CO2,inactive
11,CN(C)CCNC(=O)C1CC(=O)N(c2ccc(F)c(Cl)c2)C1 (centres undefined),inactive
12,COCC(=O)N(C)C[C@H]1Oc2cc(C#Cc3cccnc3)ccc2S(=O)(=O)N([C@@H](C)CO)C[C@H]1C,inactive
13,CC(C)C(=O)Nc1ccc2c(c1)C(=O)N(C)[C@@H]1CC[C@H](CC(=O)O)O[C@H]1CO2,inactive
14,CN1C(=O)c2cc(NC(=O)c3cccc(F)c3)ccc2OC[C@@H]2O[C@H](CC(=O)NC3CCC3)CC[C@@H]21,inactive
